The supplement of paper PMC6555819

Key:
Test in all cases: PBM binding z-score (relative to random genomic background probes); higher = stronger binding; sequences stand for … in GC…GCGATTGACAGCGTAGAATGAAGG
[1] = system: FXR:RXRa (NR concentration 270 nM, RXRa partner concentration 90 nM)
Method in brief: (§1)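 For binding z-scores, the reference was random background probes on custom Agilent 4×180K protein-binding microarrays. These arrays were incubated 1 h with ligand-free nuclear receptor dimers in PBS pH 7.4, 2% milk, 0.02% Triton X-100, 1 mM DTT, 0.2 mg/mL BSA and 0.4 mg/ml salmon testes DNA. Fluorescence was scanned after antibody detection of each partner (one per run) and regression-normalized.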

[2] = system: LXRa:RXRa (NR concentration 270 nM, RXRa partner concentration 90 nM)
Method in brief: as §1

[3] = system: LXRa homodimer (NR concentration 270 nM)
Method in brief: as §1

[4] = system: LXRb:RXRa (NR concentration 270 nM, RXRa partner concentration 90 nM)
Method in brief: as §1

[5] = system: LXRb homodimer (NR concentration 270 nM)
Method in brief: as §1

[6] = system: PPARa:RXRa (NR concentration 270 nM, RXRa partner concentration 90 nM)
Method in brief: as §1

[7] = system: PPARg:RXRa (NR concentration 180 nM, RXRa partner concentration 90 nM)
Method in brief: as §1

[8] = system: PPARg:RXRa 270nM:90nM, anti-RXR (NR concentration 270 nM, RXRa partner concentration 90 nM)
Method in brief: as §1

[9] = system: PPARg:RXRa 30nM:10nM, anti-RXR (NR concentration 30 nM, RXRa partner concentration 10 nM)
Method in brief: as §1

[10] = system: PPARg:RXRa 90nM:30nM, anti-RXR (NR concentration 90 nM, RXRa partner concentration 30 nM)
Method in brief: as §1

[11] = system: PPARg:RXRa DBDmut IVT, anti-RXR (DBD mutation: RXRa K156A/R161A, NR concentration 270 nM, RXRa partner concentration 90 nM)
Method in brief: as §1

[12] = system: PPARg:RXRa IVT, anti-PPARg (NR concentration 270 nM, RXRa partner concentration 90 nM)
Method in brief: as §1

[13] = system: PPARg DBDmut:RXRa IVT, anti-PPARg (DBD mutation: PPARg1 K132A/R137A, NR concentration 270 nM, RXRa partner concentration 90 nM)
Method in brief: as §1

[14] = system: PPARg DBDmut IVT, anti-PPARg (DBD mutation: PPARg1 K132A/R137A, NR concentration 270 nM)
Method in brief: as §1

[15] = system: PPARg homodimer (NR concentration 180 nM)
Method in brief: as §1

[16] = system: PXR:RXRa (NR concentration 270 nM, RXRa partner concentration 90 nM)
Method in brief: as §1

[17] = system: PXR homodimer (NR concentration 270 nM)
Method in brief: as §1

[18] = system: RARa:RXR (NR concentration 270 nM, RXRa partner concentration 90 nM)
Method in brief: as §1

[19] = system: RARa homodimer (NR concentration 270 nM)
Method in brief: as §1

[20] = system: RARb:RXRa (NR concentration 270 nM, RXRa partner concentration 90 nM)
Method in brief: as §1

GTACGAAGGTGAATAGGTCGTTGATGAGTAGGCG
PBM binding z-score [1]: 0.531
PBM binding z-score [2]: 0.661
PBM binding z-score [3]: -0.364
PBM binding z-score [4]: 0.505
PBM binding z-score [5]: -0.557
PBM binding z-score [6]: 2.15
PBM binding z-score [7]: 1.38
PBM binding z-score [8]: 1.87
PBM binding z-score [9]: 0.421
PBM binding z-score [10]: 1.22
PBM binding z-score [11]: 1.5
PBM binding z-score [12]: 2.19
PBM binding z-score [13]: -0.159
PBM binding z-score [14]: -0.129
PBM binding z-score [15]: 0.859
PBM binding z-score [16]: 0.754
PBM binding z-score [17]: -0.215
PBM binding z-score [18]: 1.75
PBM binding z-score [19]: 0.356
PBM binding z-score [20]: 2.01

AATACAGGGTCATCGTAGGCCAGAGTACGCACAG
PBM binding z-score [1]: 7.52
PBM binding z-score [2]: 6.07
PBM binding z-score [3]: 2.44
PBM binding z-score [4]: 4.7
PBM binding z-score [5]: 1.5
PBM binding z-score [6]: 5.73
PBM binding z-score [7]: 6.55
PBM binding z-score [8]: 6.09
PBM binding z-score [9]: 2.58
PBM binding z-score [10]: 4.87
PBM binding z-score [11]: 2.76
PBM binding z-score [12]: 4.32
PBM binding z-score [13]: 1.59
PBM binding z-score [14]: 1.19
PBM binding z-score [15]: 1.96
PBM binding z-score [16]: 4.94
PBM binding z-score [17]: 0.48
PBM binding z-score [18]: 4.82
PBM binding z-score [19]: 0.854
PBM binding z-score [20]: 4.37

CCTGACAGGTGAGAAGGTAACTCAGCCTCGATTA
PBM binding z-score [1]: -0.00915
PBM binding z-score [2]: 0.102
PBM binding z-score [3]: -0.219
PBM binding z-score [4]: -0.0265
PBM binding z-score [5]: -0.779
PBM binding z-score [6]: 0.763
PBM binding z-score [7]: 0.404
PBM binding z-score [8]: 0.701
PBM binding z-score [9]: -0.205
PBM binding z-score [10]: 0.257
PBM binding z-score [11]: 1.12
PBM binding z-score [12]: 0.913
PBM binding z-score [13]: -0.717
PBM binding z-score [14]: -0.671
PBM binding z-score [15]: 0.832
PBM binding z-score [16]: -0.216
PBM binding z-score [17]: -0.0629
PBM binding z-score [18]: 0.621
PBM binding z-score [19]: -0.07
PBM binding z-score [20]: 0.751

ATCGAAAGGTCGTGAGGTGAGCATACAGAAAGGC
PBM binding z-score [1]: 4.88
PBM binding z-score [2]: 3.62
PBM binding z-score [3]: -0.0763
PBM binding z-score [4]: 2.89
PBM binding z-score [5]: 0.368
PBM binding z-score [6]: 4.84
PBM binding z-score [7]: 3.58
PBM binding z-score [8]: 4.56
PBM binding z-score [9]: 1.29
PBM binding z-score [10]: 2.96
PBM binding z-score [11]: 0.297
PBM binding z-score [12]: 2.79
PBM binding z-score [13]: 1.33
PBM binding z-score [14]: 0.333
PBM binding z-score [15]: 0.137
PBM binding z-score [16]: 2.77
PBM binding z-score [17]: 0.261
PBM binding z-score [18]: 3.85
PBM binding z-score [19]: 0.316
PBM binding z-score [20]: 3.89

CCGACTGGGGCATAAGGTTACCATTAGCCAGCCC
PBM binding z-score [1]: 0.294
PBM binding z-score [2]: 0.416
PBM binding z-score [3]: -0.399
PBM binding z-score [4]: 0.617
PBM binding z-score [5]: -1.38
PBM binding z-score [6]: 1.85
PBM binding z-score [7]: 2.02
PBM binding z-score [8]: 3.12
PBM binding z-score [9]: 0.689
PBM binding z-score [10]: 2.57
PBM binding z-score [11]: 3.03
PBM binding z-score [12]: 3.04
PBM binding z-score [13]: -1.02
PBM binding z-score [14]: -1.9
PBM binding z-score [15]: 0.694
PBM binding z-score [16]: 0.105
PBM binding z-score [17]: -0.286
PBM binding z-score [18]: 1.35
PBM binding z-score [19]: -0.407
PBM binding z-score [20]: 1.61

CCTACTGGGACAAAGGTCATTGATTCCAATGCTC
PBM binding z-score [1]: 5.11
PBM binding z-score [2]: 5.21
PBM binding z-score [3]: 4.66
PBM binding z-score [4]: 4.9
PBM binding z-score [5]: 1.5
PBM binding z-score [6]: 6.27
PBM binding z-score [7]: 11.8
PBM binding z-score [8]: 10.3
PBM binding z-score [9]: 12.2
PBM binding z-score [10]: 11.7
PBM binding z-score [11]: 5.4
PBM binding z-score [12]: 7.14
PBM binding z-score [13]: 1.81
PBM binding z-score [14]: 1.06
PBM binding z-score [15]: 4.59
PBM binding z-score [16]: 5.27
PBM binding z-score [17]: 2.24
PBM binding z-score [18]: 6.06
PBM binding z-score [19]: 2
PBM binding z-score [20]: 4.45

GCTTACGGGGCAAAGGTTATAGCATGAATAGAAT
PBM binding z-score [1]: 2.32
PBM binding z-score [2]: 2.71
PBM binding z-score [3]: 0.016
PBM binding z-score [4]: 3.48
PBM binding z-score [5]: 0.208
PBM binding z-score [6]: 5.38
PBM binding z-score [7]: 8.91
PBM binding z-score [8]: 8.3
PBM binding z-score [9]: 7.37
PBM binding z-score [10]: 9.06
PBM binding z-score [11]: 3.33
PBM binding z-score [12]: 4.27
PBM binding z-score [13]: 0.825
PBM binding z-score [14]: 1.35
PBM binding z-score [15]: 2.67
PBM binding z-score [16]: 2.99
PBM binding z-score [17]: 0.0717
PBM binding z-score [18]: 4.63
PBM binding z-score [19]: 0.155
PBM binding z-score [20]: 2.32

CCTACTGGGCCAAAAAGGTGATTGATGCCGATAA
PBM binding z-score [1]: -0.195
PBM binding z-score [2]: -0.147
PBM binding z-score [3]: -0.405
PBM binding z-score [4]: -0.234
PBM binding z-score [5]: -0.963
PBM binding z-score [6]: 0.761
PBM binding z-score [7]: 0.56
PBM binding z-score [8]: 0.945
PBM binding z-score [9]: -0.119
PBM binding z-score [10]: 0.309
PBM binding z-score [11]: 2.58
PBM binding z-score [12]: 2.98
PBM binding z-score [13]: -0.0281
PBM binding z-score [14]: -0.242
PBM binding z-score [15]: 0.459
PBM binding z-score [16]: -0.0996
PBM binding z-score [17]: -0.324
PBM binding z-score [18]: -0.0994
PBM binding z-score [19]: -0.0492
PBM binding z-score [20]: 0.271
